Screening results as filed in PubChem BioAssay.
Rows were chosen to be rich in hits. Some 12% of all compounds tested hit in one or more screens of this group.
Sfp inh: Sfp phosphopantetheinyl transferase inhibition; Q9F4F7; Biochemical Sfp PPTase activity, qHTS; Potency, µM, for inactives: largest response in the series, negative = inhibition, usual class: inhibitors; actives 3.5% (n = 310,000); AID 1490;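 also: the enzyme is Sfp with the accession as filed and its product quenches rhodamine fluorescence; 0% = enzyme reaction without inhibitor and -100% = no enzyme wells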
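After 15 min at room temperature with compound, 15 nM Sfp received 5 uM rhodamine-CoA plus 12.5 uM BHQ-2-ybbR (50 mM Hepes pH 7.6, 10 mM MgCl2). Rate came from the fluorescence difference over 30 min, ex 525/em 598 nm.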
G9a inh: inhibitors of human histone lysine methyltransferase G9a. Q96KQ7. G9a H3K9 monomethylation, AlphaScreen, 2 h. Potency, µM (series often up to 102 µM), inactives show at the top dose activity, negative = inhibition, actives largely listed as inhibitors. actives 8.8% (n = 350,000). AID 504332; also: % is scaled to controls: 0 for no effect and ±100 for the full control effect; nearly all actives have a fitted effect of over 75% in size
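Signal arises when biotinylated H3K9 peptide, once monomethylated, bridges streptavidin donor and antibody-captured acceptor beads. Enzyme at 20 nM was preincubated 15 min with test compounds; peptide 500 nM and SAM 20 uM then reacted for 2 h.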
BAZ2B block: inhibitors of human BAZ2B bromodomain; Q9UIF8; AlphaScreen BAZ2B-H3K14Ac peptide displacement; Potency, µM (titrated, usually from 114 µM), for the others: at the top dose activity change, negative = inhibition, most hits filed as inhibitors; actives 4.4% (n = 360,000); AID 504333; also: % is scaled to controls: 0 for no effect and ±100 for the full control effect; nearly all actives have a fitted effect of over 60% in size
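Multi-concentration screen (max 110 uM) measuring displacement of acetylated histone H3 peptide from BAZ2B by AlphaScreen, using 50 nM protein, 50 nM peptide and 10 ug/mL streptavidin donor plus Ni-chelate acceptor beads.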
HP1b chromo inh: HP1-beta chromodomain-methylated histone interaction inhibition; P83916; AlphaScreen HP1-beta / biotin-H3K9me3 peptide binding; Potency, µM (top dose mostly 114 µM), inactives show top-dose activity change, negative = inhibition, most hits filed as inhibitors; actives 0.56% (n = 390,000); AID 540317; also: nearly all actives have a fitted effect of over 70% in size
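Compound inhibition of the preformed complex between 50 nM HP1-beta and 50 nM biotinylated H3K9me3 peptide was read by AlphaScreen. Buffer was PBS pH 7.4 with 0.01% Tween-20. Incubations ran 30 min at room temperature, with 10 ug/mL donor/acceptor beads.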
JMJD2A Tudor inh: blocks the human JMJD2A Tudor domain; Potency, µM (series often up to 114 µM), for inactives: at the highest dose activity change, negative = inhibition, actives largely listed as inhibitors; actives 4.4% (n = 390,000); AlphaScreen JMJD2A-Tudor / H3K4me3 peptide binding; AID 504339; also: % is scaled to controls: 0 for no effect and ±100 for the full control effect; nearly all actives have a fitted effect of over 50% in size
L3MBTL1 inh: inhibitors of human L3MBTL1 | Potency, µM (titrated, usually from 57.1 µM), for inactives: at the highest dose activity, negative = inhibition, hits mostly inhibitors | AlphaScreen L3MBTL1–H3K9me1 peptide binding | actives 0.66% (n = 230,000) | Q9Y468; also: % is scaled to controls: 0 for no effect and ±100 for the full control effect; nearly all actives have a fitted effect of over 60% in size
Target sequence (Q9Y468 whole entry, looked up): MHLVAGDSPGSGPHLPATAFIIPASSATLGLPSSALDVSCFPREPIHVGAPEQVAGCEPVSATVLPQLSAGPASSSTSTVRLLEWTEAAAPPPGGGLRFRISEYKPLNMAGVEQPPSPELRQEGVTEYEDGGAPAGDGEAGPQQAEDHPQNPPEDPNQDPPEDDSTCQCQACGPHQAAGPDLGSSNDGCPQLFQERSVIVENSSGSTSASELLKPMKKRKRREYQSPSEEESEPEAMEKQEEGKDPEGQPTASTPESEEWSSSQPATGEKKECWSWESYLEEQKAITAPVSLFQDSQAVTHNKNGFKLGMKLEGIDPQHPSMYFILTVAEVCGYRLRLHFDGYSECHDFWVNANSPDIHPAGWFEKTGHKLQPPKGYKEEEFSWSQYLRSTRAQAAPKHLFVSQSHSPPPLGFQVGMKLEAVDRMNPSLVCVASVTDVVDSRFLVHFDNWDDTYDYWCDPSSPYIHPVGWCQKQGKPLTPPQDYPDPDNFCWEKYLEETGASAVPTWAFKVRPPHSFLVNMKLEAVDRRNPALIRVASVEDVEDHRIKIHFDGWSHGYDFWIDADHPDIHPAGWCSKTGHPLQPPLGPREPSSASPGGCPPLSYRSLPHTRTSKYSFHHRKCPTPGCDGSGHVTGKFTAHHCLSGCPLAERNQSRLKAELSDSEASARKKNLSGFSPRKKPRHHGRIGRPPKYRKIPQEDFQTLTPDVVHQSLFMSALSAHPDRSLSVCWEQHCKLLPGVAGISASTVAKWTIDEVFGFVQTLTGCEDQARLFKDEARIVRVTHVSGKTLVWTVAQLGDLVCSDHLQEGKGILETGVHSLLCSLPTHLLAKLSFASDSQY
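Read-out is AlphaScreen signal from streptavidin donor and nickel chelate acceptor beads (10 ug/mL final each) bridging L3MBTL1 (50 nM) and biotinylated K9-monomethylated H3(1-15) peptide (75 nM), after 30 min compound exposure at room temperature.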
* marks the source's active call; other numbers are inactive results; ? = inconclusive; · = no result shown; [ ] = dose if it differs, or a comment. Calls follow the shape of the dose curve; as a rule, active = well fitted curve in the direction sought with a large enough effect; inconclusive = small, poorly fitted or top-dose-only effect, or another doubt; inactive = no such curve, though single readings can be large; an effect the other way counts as inactive or inconclusive. Potency is read from the fitted curve at half-maximal effect.

SMILES | Sfp inh | G9a inh | BAZ2B block | HP1b chromo inh | JMJD2A Tudor inh | L3MBTL1 inh
CCC(=O)Nc1nnc(SCC(=O)NC2CCCC2)s1 | 7.2% | ? | 6.7% | 20.9% | -5.5% | ·
COc1ccccc1NC(=O)NC1(C(=O)N2CCCCC2)CCCCC1 | 27.7% | 17.3% | -9.8% | -14.7% | -14.2% | ·
CCn1c(=S)[nH]c2ccccc21 | -8.8% | 2.82µM* | -22.5% | 1.0% | 79.4µM* | ·
Cc1nc(N/N=C/c2cccc(F)c2)cc(N2CCOCC2)n1 | 20.2% | -4.6% | 1.9% | 24.3% | -17.9% | -8.9%
CCCc1cc(=O)[nH]c(SCc2ccccc2)n1 | 4.2% | -24.4%[12.7 µM] | -0.1% | 21.5% | -5.7% | ·
Cc1ccc(C(=O)O)cc1N1C(=O)c2cccc3c([N+](=O)[O-])ccc(c23)C1=O | -18.8% | 25.1µM* | 50.1µM* | -16.0% | 56.2µM* | 22.4µM*
CCc1ccc(S(=O)(=O)Nc2cc(SCC(=O)O)c(O)c3ccccc23)cc1 | 3.98µM* | 3.55µM* | ? | ? | 22.4µM* | ?
Cn1c(SCC(=O)NNC(=S)Nc2ccccc2)nnc1-c1ccncc1 | 8.3% | 70.8µM* | 24.0% | · | · | ·
CCc1ccc(N(CC(=O)Nc2nc3ccc(C)cc3s2)S(=O)(=O)c2c(C)noc2C)cc1 | 9.2% | -15.9% | -21.4% | 56.1% | -19.3% | ·
FC(F)(F)C(Oc1nc(Nc2ccc(Cl)cc2)nc(N2CCOCC2)n1)C(F)(F)F | 14.8% | 21.1%[59 µM] | 12.6% | 14.1% | 1.0% | 12.1%
CN1CCN(C(=O)c2ccc3c(=O)n(Cc4ccc(Cl)cc4)c(=S)[nH]c3c2)CC1 | -4.7% | 44.7µM* | -20.0% | 24.9% | -32.5% | 2.7%
Cc1c(Cl)cccc1NC(=O)N1CCC(CN2CCOCC2)CC1 | · | -2.9%[59 µM] | 3.6% | 22.6% | 2.6% | ·
CCN(CC)P1(=O)OC(c2cc(OC)c(OC)c(OC)c2)=Nc2c1c(C)nn2-c1ccccc1 (stereo unspecified) | 7.3% | 50.1µM* | ? | 9.7% | -20.3% | 4.9%
CCC(Oc1ccc(F)cc1)C(=O)Nc1nc2c(s1)CCCC2 (stereo unspecified) | · | -17.3%[59 µM] | -18.3% | 52.0% | -23.8% | ·
CC(=O)COc1nc2c(c(-c3ccco3)c1C#N)CCc1ccccc1-2 | -6.3% | 44.7µM* | -16.2% | 9.2% | 22.4% | 23.7%
Cc1nc2ccc(Br)cc2c(=O)n1Cc1cccs1 | · | · | · | 57.7% | -1.7% | ·
CCN(CCCNC(=O)C1CCN(S(=O)(=O)c2c(C)[nH]c(=O)[nH]c2=O)CC1)c1cccc(C)c1 | 15.0% | 50.1µM* | -8.1% | 33.1% | -14.8% | ·
CCCCCCCCCC[N+](C)(C)CC/C=C1/c2ccccc2Sc2ccc(Cl)cc21 | 31.6µM* | ? | -11.6% | 17.9% | -32.4% | ·
COCCN1CCN(Cc2nc(Cc3ccc(OC)c(OC)c3)no2)CC1 | 11.7% | -30.2% | -15.3% | 25.4% | -5.6% | -2.8%
Cc1ccc(S(=O)(=O)ON2C(=O)c3ccccc3C2=O)c(C)c1 | 10µM* | 7.94µM* | 12.7% | 44.7µM* | 50.1µM* | 7.7%
COc1ccc(Cn2ncc3c4sc(C)cc4n(C)c3c2=O)cc1 | · | · | · | · | -6.8% | ·
O=C(CN1CCCC1)OCCCc1ccccc1 | 2.8% | -16.7%[59 µM] | -6.3% | -0.9% | -11.4% | -17.0%
COc1ccc(Br)cc1/C=N/N1CCN(Cc2ccccc2Cl)CC1 | 11.8% | 11.1%[0.501 µM] | ? | -26.3% | 39.8µM* | 7.6%[2.29 µM]
COc1cc(/C=N/Nc2ccc(Cl)c(C(=O)O)c2)ccc1OCC(=O)N1C(C)CCCC1C (stereo unspecified) | 5.0% | 50.1µM* | -22.9% | 28.5% | -11.3% | -19.7%
CC(C)Cn1c(=O)c2sccc2n2c(CCCC(=O)NCCc3ccccc3)nnc12 | · | 7.2%[59 µM] | -20.3% | 31.1% | 2.6% | ·
SMILES | Sfp inh | G9a inh | BAZ2B block | HP1b chromo inh | JMJD2A Tudor inh | L3MBTL1 inh
COc1ccc(CC(=O)N2CCN(c3ccccc3F)CC2)cc1OC | 12.6% | 25.1%[59 µM] | -1.4% | 32.5% | 0.0% | -2.0%
Cc1c(Cl)cccc1-n1c(SCC(=O)N2CCC(C(=O)O)CC2)nc2ccccc2c1=O | 1.2% | -6.8% | 0.3% | 31.9% | -2.5% | ·
CN1CCc2c(sc(NC(=O)CS(=O)(=O)c3ccccc3)c2C(N)=O)C1 | · | 50.1µM* | -11.2% | 9.7% | -21.3% | -18.4%
Cc1cc(OCCN2CCOCC2)ccc1C(C)C | -29.5% | -50.8%[2.33 µM] | 50.1µM* | ? | 14.1µM* | ·
COc1ccccc1C(=O)NCC(=O)NNc1ncnc(N)c1[N+](=O)[O-] | 7.08µM* | 9.4% | 8.0% | · | · | 13.6%
CC(C)Cn1c(=O)[nH]c2ccccc21 | 14.9% | 15.5%[59 µM] | 8.6% | 38.8% | -1.2% | ·
Clc1ccc(-c2nnc(C3CC3)o2)cc1 | 14.0% | 15.1%[59 µM] | 3.1% | 6.3% | -12.5% | 5.5%
O=C(CCN1CCc2ccccc2C(c2ccccc2)C1)c1ccc2c(c1)OCCO2 (stereo unspecified) | 44.7µM* | ? | ? | -12.7% | ? | ·
Cc1cc(C)c(NC(=O)CSc2nnc(-c3ccco3)n2N)c(C)c1 | -1.0% | 3.3%[12.7 µM] | -0.3% | 7.5% | 5.4% | ·
Cc1ccc(CSC2=Nc3sccc3C3=NC(=O)CN23)cc1 | -9.0% | -9.6%[12.7 µM] | 4.4% | 20.0% | -27.4% | -9.3%
COc1cc(C(=O)NCC(=O)OCC(=O)c2cccc3ccccc23)cc(OC)c1OC | 17.2% | 70.8µM* | -24.3% | 7.2% | -4.5% | ·
CS/C(=C\[N+](=O)[O-])Nc1ccc(Cl)cc1 | 2.8% | 11.2µM* | -8.6% | 11.8% | -4.1% | ·
O=[N+]([O-])c1ccc(Cl)c2c1C1C=CCC1C(c1ccccn1)N2 (stereo unspecified) | 28.2µM* | 20µM* | 44.7µM* | ? | 39.8µM* | ?
CC1C(=O)NN=C1C(=O)N/N=C\c1ccc(O)cc1O (stereo unspecified) | 25.9% | 4.5%[59 µM] | 11.2µM* | 16.2% | 39.8µM* | 28.2µM*
COc1cc(OC)cc(-c2nnc3n2N=C(c2ccc(OC)c(OC)c2)CS3)c1 | 9.0% | · | · | · | -17.2% | ·
[O-][n+]1cccc2ncc3cscc3c21 | 7.1% | 6.5%[59 µM] | 7.8% | 14.7% | -12.5% | -0.8%
CCC(NC(=O)Nc1ccc(O)cc1)(C(F)(F)F)C(F)(F)F | ? | ? | 1.2% | 10.1% | -17.5% | ?
Cc1ccc(S(=O)(=O)NNC(=O)c2cnn(-c3ccccc3)c2C(F)(F)F)cc1 | 0.2% | 29.9%[59 µM] | -2.4% | 48.5% | -5.8% | -5.2%
COc1cccc(CNC(=O)c2sc3nc[nH]c(=O)c3c2C)c1 | · | 15.7%[59 µM] | 4.9% | 10.3%[57 µM] | 1.0% | ·
CCCCn1c(=S)[nH]c2cc(S(=O)(=O)N3CCOCC3)ccc21 | · | · | · | 42.0% | ? | 1.2%
CC1(C)CC(=O)C=C(NC2=CC3OC(c4ccccc4)OCC3OC2=O)C1 (stereo unspecified) | 28.2µM* | ? | -0.4% | 22.1% | -11.0% | -0.8%
